PubChem BioAssay (NCI)
Where “and” joins values, the source holds several entries; their conditions need not be identical. Equal entries are not always repeated. Compounds without any hit were thinned out: in the full panel of roughly 83,000, 20% have a hit.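 Growth was measured after 48 h exposure to one concentration of compound in 96-well plates. Values under 10 count as active.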 Values without a mark were called inactive. Calls of active or inactive are those of the source.

Experiments:
Assay in all cases: NCI-60 one-dose screen, 48 h (100 = growth as untreated, 0 = no growth, -100 = all killed)
HCT-15 colon = settings: 10 µM
HT29 colon = settings: 10 µM
SNB-75 CNS = settings: 10 µM
U251 CNS = settings: 10 µM
PC-3 prostate = settings: 10 µM
SK-MEL-5 melanoma = settings: 10 µM
UACC-62 melanoma = system: UACC-62 melanoma
LOX IMVI melanoma = settings: 10 µM
SK-MEL-28 melanoma = settings: 10 µM
SNB-19 CNS = settings: 10 µM

Row | Structure (SMILES) | growth (HCT-15 colon) | growth (HT29 colon) | growth (SNB-75 CNS) | growth (U251 CNS) | growth (PC-3 prostate) | growth (SK-MEL-5 melanoma) | growth (UACC-62 melanoma; 10 µM unless noted) | growth (LOX IMVI melanoma) | growth (SK-MEL-28 melanoma) | growth (SNB-19 CNS) | growth (UACC-62 melanoma; 10 µM) | growth (UACC-62 melanoma; 100 µM)
1 | COC(=O)c1[nH]c(=O)c(C#N)c(C(=O)OC)c1C(=O)c1ccccc1 | 98.1% | 113% | 85.6% | 96.8% | 103% | 100% | 88.6% | 89.9% | 101% | – | – | –
2 | COC(=O)c1cc(-c2ccc(Cl)c(Cl)c2)[nH]c(=O)c1C#N | 96.3% | 107% | 99.2% | 97.3% | 102% | 98.9% | 90.9% | 101% | 100% | – | – | –
3 | O=[N+]([O-])c1ccc(-c2noc(-c3cccs3)n2)cc1 | 84% | 92.5% | 83.2% | 86.5% | 90.3% | 83.5% | 76.6% | 86% | 99.5% | – | – | –
4 | CS(=O)CC1=NC(=N)N=C1CS(C)=O (stereo not given) | 102% | 109% | 97.7% | 98.1% | 98.7% | 99.3% | 98.4% | 96.7% | 108% | – | – | –
5 | Cc1cc2nc(CC(=O)c3cccc([N+](=O)[O-])c3)c(=O)[nH]c2cc1C | 77% | 68.2% | 96.1% | 95.1% | 68% | 97.9% | 65% | 72.8% | 97.7% | – | – | –
6 | CCS(=O)(=O)CCCl | 91.8% | 110% | 123% | 102% | 99.5% | 94.3% | 85.1% | 81.7% | 106% | – | – | –
7 | O=C(Nc1ccccc1C(=O)NCC1CC1)c1cccs1 | 93.8% | 105% | 70.3% | – | 94.6% | – | 98.4% | 102% | 110% | 100% | – | –
8 | CCCCNC(=O)C(=O)NCCCC | 105% | 120% | 116% | 114% | 105% | 100% | 92.6% | 102% | 112% | – | – | –
9 | O=C(Cc1nc2ccc([N+](=O)[O-])cc2nc1CC(=O)c1cccnc1)c1cccnc1 | 58.3% | 95.8% | 4% (active) | 37.7% | 96.7% | 74.5% | 69.4% | 49.4% | 80.6% | – | – | –
10 | CC(=O)Cc1cc(-c2cc(CC(C)=O)[nH]n2)n[nH]1 | 99.4% | 102% | 87.1% | 97.7% | 96.7% | 99.6% | 90.3% | 96.3% | 107% | – | – | –
11 | CC(=O)Nc1c(C)cc(C)cc1C | 102% | 119% | 89.2% | 99.3% | 103% | 100% | 107% | 96.9% | 112% | – | – | –
12 | CCCCCCCCCCCCCC(=O)Oc1ccc[nH]c1=O | 85.8% | 91.9% | 110% | 96.3% | 86.9% | 97.1% | 88.7% | 44.1% | 109% | – | – | –
13 | c1c(-c2cc(C3CC3)[nH]n2)n[nH]c1C1CC1 | 103% | 98.7% | 112% | 95.2% | 98.1% | 82.1% | 87.2% | 77.8% | 100% | – | – | –
14 | O=C1NC(=O)C2C(=O)NC(=O)C1C21CCc2ccccc21 (stereo not given) | 105% | 123% | 124% | 106% | 90.1% | 96.3% | 83.6% | 102% | 113% | – | – | –
15 | CC(C)=NNc1ccc([N+](=O)[O-])cc1[N+](=O)[O-] | 62.3% | 91.8% | – | 92.9% | 87.3% | 102% | 65.1% | 77.6% | 111% | 98.3% | – | –
16 | Cc1ccncc1C(N)=O | 96.6% | 105% | 80.9% | 98.3% | – | 100% | 95.8% | 93.2% | 114% | – | – | –
17 | Nc1ccccc1SC(CC(=O)c1ccccc1)c1c(Cl)cccc1Cl (stereo not given) | 44.5% | 42.5% | 70.6% | 27% | – | 81.4% | 73.9% | 22.7% | 90.8% | – | – | –
18 | CC(=O)c1sc2c(c1OC(=O)c1ccc(Cl)cc1Cl)c(=O)n(-c1ccccc1)c(=S)n2-c1ccccc1 | 3.9% (active) | -23.9% (active) | – | 1.6% (active) | -29.7% (active) | 42.7% | – | -18.9% (active) | – | 16.3% | 29.4% | -11.6% (active) and -45.7% (active)
19 | CN(C)CCC(=O)c1ccc(O)cc1 | 104% | 105% | 93.7% | 100% | 106% | 99.9% | – | 97.2% | 110% | – | – | –
20 | CC1CCCC(CC(N)=O)CC1 (stereo not given) | 107% | 85% | – | 99.7% | 78.8% | 103% | 104% | 101% | 119% | 110% | – | –
21 | O=C1OC(=O)C2C1C1(Cl)C(Cl)=C(Cl)C2(Cl)C2C(=O)OC(=O)C21 (stereo not given) | 103% | 104% | – | 101% | 97.9% | 103% | 102% | 98.4% | 107% | 106% | – | –
22 | CC(=O)/C(Cc1ccccc1)=N/O | 99.7% | 92.9% | – | 94.9% | 84.9% | 106% | 98.1% | 94.2% | 110% | 98.9% | – | –
23 | O=[N+]([O-])c1cccc(C(F)(F)F)c1 | 93.8% | 98.7% | – | 104% | 94.6% | 107% | 101% | 99.7% | – | 103% | – | –
24 | CC1(C)/C(=C\CO)C2CCC1C2 (stereo not given) | 105% | 109% | – | 105% | 95% | 102% | 97.3% | 107% | 115% | 106% | – | –
25 | CCOc1ccc(/C=C/C(=O)c2ccccc2)cc1 | 92.4% | 96.1% | – | 86.7% | 73.7% | 99.6% | 88.9% | 93.5% | 100% | 92.2% | – | –
26 | NCCC(=O)c1ccc(Cl)cc1 | 107% | 106% | 96.1% | 105% | 97.2% | – | 112% | 106% | 109% | – | – | –
27 | OC1OC(COC(c2ccccc2)(c2ccccc2)c2ccccc2)C(O)C(O)C1O (stereo not given) | 98.6% | 110% | 72% | 91% | – | – | 85.5% | 93.6% | 91.4% | – | – | –
